This is an account of results in PubChem BioAssay.

Assay [1] is described as follows: growth inhibition of DIPG glioma cells, dose response, cell-based, SU-DIPG-XVII, MIPE5.0, CellTiter-Glo, qHTS (AID 1347060; cut-off not given, nearly all actives have AC50 up to about 26 µM;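 for AC50: cells exposed to compound for 48 hours before viability readout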). The note with it: SU-DIPG-XVII viability, CellTiter-Glo ATP luminescence.
The nature of assay [2]: growth inhibition of DIPG glioma cells, dose response, cell-based, JHH-DIPG-1, MIPE4.0, CellTiter-Glo, qHTS (AID 1347062; cut-off not given, nearly all actives have AC50 up to about 27 µM;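 for AC50: cells exposed to compound for two days before readout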). The settings on record: JHH-DIPG-1 viability, CellTiter-Glo ATP luminescence. Background: In ATP-based viability assays light output follows the ATP content of the culture.
Assay [3] is described as follows: growth inhibition of DIPG glioma cells, dose response, cell-based, SU-DIPG-IV, MIPE4.0, CellTiter-Glo, qHTS (AID 1347063; cut-off not given, nearly all actives have AC50 up to about 30 µM;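 note: compound exposure lasted 48 hours before the viability readout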). The settings on record: SU-DIPG-IV viability, CellTiter-Glo ATP luminescence.
A short description of assay [4]: growth inhibition of DIPG glioma cells, dose response, cell-based, SU-DIPG-XIII, MIPE5.0, CellTiter-Glo, qHTS (AID 1347064; cut-off not given, nearly all actives have AC50 up to about 23 µM;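 for AC50: cells exposed to compound for 48 hours before the viability read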). The settings on record: SU-DIPG-XIII viability, CellTiter-Glo ATP luminescence.
Assay [5] is described as follows: viability loss in pontine glioma line – cell-based, SU-DIPG-XXV, MIPE5.0, CellTiter-Glo, qHTS, dose response (AID 1347065; cut-off not given, nearly all actives have AC50 up to about 26 µM;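 note: cells exposed to compound for 48 hours before ATP readout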). The settings on record: CellTiter-Glo ATP luminescence.
Assay [6] is described as follows: SU-DIPG-VI glioma cell viability, MIPE4.0 library, CellTiter-Glo luminescence, qHTS (AID 1347066; cut-off not given, nearly all actives have AC50 up to about 30 µM;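 note: cells exposed to compound for 48 hours before readout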). The note with it: CellTiter-Glo ATP luminescence.
The nature of assay [7]: JHH-DIPG-1 glioma cell viability, MIPE5.0 library, CellTiter-Glo luminescence, qHTS (AID 1347067; cut-off not given, nearly all actives have AC50 up to about 26 µM;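 note: cells exposed to compound for 48 hours before readout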). The settings on record: JHH-DIPG-1 glioma viability, CellTiter-Glo ATP luminescence.
Assay [8] can be described thus: SU-DIPG-XXV glioma cell viability, MIPE5.0 library, qHTS (AID 1347068; cut-off not given, nearly all actives have IC50 up to about 30 µM;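 for IC50: cells exposed to compound for 48 hours before viability readout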). Background: qHTS replaces the single test concentration by a dilution series.
Assay [9] is described as follows: modifiers of HSF1 nuclear foci, imaging, Selleck Cancer Library (AID 1347162; in the data active = plate-normalised HSF1 focus index below about 0.46). The settings on record: human cells, at 10 µM; SSMD: measured here: HSF1 foci SSMD mean; cell count: measured here: cell number; plate-normalised HSF1 focus index: stronger effect = lower value.
Assay [10] in a line: sensitizers of A549 cells to miR-34 induction, primary screen, imaging, A549 dox-inducible miR-34, nuclei and caspase counts (AID 1347080;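 active = compounds whose cell count with miR-34 switched on is under 0.7 times the count with it off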). The note with it: A549 miR-34 inducible, Hoechst nuclei count, 48 h.
Assay [11] in a line: survival rescue of mitochondrial mutant cells in low glucose, primary screen, MELAS cybrids, Rieske KO mouse fibroblasts, CellTiter-Glo (AID 1508586;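 active = mean z-score across replicates of 1.96 or higher in either the MELAS or the Rieske mutant cell line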;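 note: z relative to plate mean and SD of compound and empty wells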).
Assay [12] is described as follows: ovarian cancer cell viability with rucaparib, profiling panel, oncology-focused library, rucaparib conditional (AID 1508598). The settings on record: patient-derived ovarian cancer cells, CellTiter-Glo viability, 144 h, stronger effect = lower value.
Setting [13] is: stronger effect = lower value, cell number ratio, induced over uninduced.
Where [14] appears, read: measured here: relative caspase fold change +Dox/-Dox.
[15] abbreviates: measured here: total cells with miR-34 induction, stronger effect = lower value.
[16] abbreviates: measured here: total cells without miR-34 induction.
Setting [17] is: MELAS cybrid survival, CellTiter-Glo 48 h, stronger effect = higher value.
[18] abbreviates: Rieske KO mouse fibroblast survival, CellTiter-Glo 72 h.

Values joined by “and” are separate entries in the source; they are usually repeats but may differ in a detail not shown here. Identical values can stand only once. Results filed as inconclusive are left out. Active and inactive are the calls of the source.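 Rule for the calls, unless noted: active = normalized viability below 100% at a tested concentration; inactive = the rest.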

Regarding `Cc1c(CCOc2ccc(C(=O)O)cc2)c2cc(Cl)ccc2n1C(c1ccccc1)c1ccccc1`, the compound was classed as inactive in assay [1], in assay [2], in assay [3], in [4], in assay [5] and in assay [6]. Also, the compound was classed as inactive in [7] and in assay [8]. In assay [9], this compound gave an SSMD of 2.36. In assay [9], this compound showed a cell count of 6680. Besides, in assay [9], the plate-normalised HSF1 focus index is 1.14 (inactive).
Take `COc1cc2c(Nc3ccc(Cl)c(Cl)c3F)ncnc2cc1OCC1C[C@@H]2CN(C)C[C@@H]2C1` (stereo partly drawn): the concentration at half-maximal activity (AC50) (usually the concentration giving half of the maximal activity seen) in assay [1] is 5.25 µM (active); in assay [2], 18.7 µM (active); in [3] it was 6.62 µM (active); in assay [4] it was 8.33 µM (active); in assay [5], 7.42 µM (active) and 8.33 µM (active); in assay [7] it was 4.68 µM (active) and 2.35 µM (active). Further, in assay [8], the IC50 (commonly the point on the concentration scale where inhibition reaches its midpoint) was 18.6 µM (active) and 16.6 µM (active).
`Nc1nc(N)c2nc(-c3cccc(O)c3)c(-c3cccc(O)c3)nc2n1`: the compound was called inactive in assay [1], in assay [4], in [5], in [7] and in assay [8]. For the same compound, the AC50 is 14.8 µM (active) in [2] and 6.62 µM (active) in assay [3]. Further, the fold change in assay [10] (setting [13]) was 0.972 (inactive); in assay [10] (setting [14]), 0.762. In addition, the figures for the cell count in [10] (setting [15]) and in [10] (setting [16]) were 7630 and 7850, respectively. The z-score in [11] (setting [17]) was -0.482 (inactive); in [11] (setting [18]) it was 0.936.
As to `CN1CC[C@@H](c2c(O)cc(O)c3c(=O)cc(-c4ccccc4Cl)oc23)[C@@H](O)C1`, the AC50 was 0.468 µM (active) in assay [1]; 0.105 µM (active) in assay [2]; 0.0743 µM (active) in [3]; 0.332 µM (active) in assay [4]; 468 nM (active) in assay [5]; 590 nM (active) in [7].
In the case of `CC1(C)Cc2c(-c3ccccc3)c(-c3ccc(Cl)cc3)c(CC(=O)O)n2C1`, the results for the AC50 in [1] and in assay [3] were 26.3 µM (active) and 18.7 µM (active), respectively. In addition, the call in assay [2], in assay [4] and in assay [8] was inactive. The fold change in assay [10] (setting [13]) was 0.932 (inactive); in [10] (setting [14]) it was 1.58. Further, the values for the cell count in [10] (setting [15]) and in [10] (setting [16]) were 5140 and 5520, respectively. Also, the z-score in assay [11] (setting [17]) is -0.384 (inactive); in assay [11] (setting [18]), 1.11.
Regarding `COc1cc2nccc(Oc3ccc(NC(=O)C4(C(=O)Nc5ccc(F)cc5)CC4)cc3)c2cc1OC`, the AC50 is 13.2 µM (active) in assay [1]; 2.35 µM (active) in assay [2]; 4.69 µM (active) in assay [3]; 16.6 µM (active) in assay [4]; 7420 nM (active) in [5]; 11800 nM (active) in assay [7]. For the same compound, in assay [8], the IC50 is 8.33 µM (active). The fold change is 1.18 (inactive) and 1.06 (inactive) in [10] (setting [13]); 0.894 and 0.677 in assay [10] (setting [14]). Further, the cell count in assay [10] (setting [15]) was 1810 and 3700; in assay [10] (setting [16]), 1540 and 3490. The z-score is -0.475 (inactive) and -0.436 (inactive) in assay [11] (setting [17]); 1.25 and 1.04 in [11] (setting [18]). Besides, the viability (commonly a read-out of living cells in per cent, often relative to untreated cells) in [12] (at 0.000305 µM, OCI-C5x cells, with rucaparib 10 µM, 100% = cells with rucaparib alone) was 114% (inactive); in assay [12] (at 0.000305 µM, OCI-C5x cells, without rucaparib), 126% (inactive); in [12] (at 0.000305 µM, OCI-P5x cells, with rucaparib 20 µM, 100% = cells with rucaparib alone) it was 85.5% (active); in assay [12] (at 0.000305 µM, OCI-P5x cells, without rucaparib), 68.9% (active); in assay [12] (at 0.00122 µM, OCI-C5x cells, with rucaparib 10 µM, 100% = cells with rucaparib alone), 115% (inactive); in [12] (at 0.00122 µM, OCI-C5x cells, without rucaparib), 119% (inactive). The viability in [12] (at 0.00122 µM, OCI-P5x cells, with rucaparib 20 µM, 100% = cells with rucaparib alone) was 59.2% (active); in [12] (at 0.00122 µM, OCI-P5x cells, without rucaparib), 22.8% (active); in assay [12] (at 0.00488 µM, OCI-C5x cells, with rucaparib 10 µM, 100% = cells with rucaparib alone), 110% (inactive); in assay [12] (at 0.00488 µM, OCI-C5x cells, without rucaparib) it was 114% (inactive); in [12] (at 0.00488 µM, OCI-P5x cells, with rucaparib 20 µM, 100% = cells with rucaparib alone) it was 94.7% (active); in [12] (at 0.00488 µM, OCI-P5x cells, without rucaparib), 99.9% (active). Besides, the viability is 118% (inactive) in assay [12] (at 0.0195 µM, OCI-C5x cells, with rucaparib 10 µM, 100% = cells with rucaparib alone); 122% (inactive) in assay [12] (at 0.0195 µM, OCI-C5x cells, without rucaparib); 94.3% (active) in assay [12] (at 0.0195 µM, OCI-P5x cells, with rucaparib 20 µM, 100% = cells with rucaparib alone); 101% (inactive) in assay [12] (at 0.0195 µM, OCI-P5x cells, without rucaparib); 127% (inactive) in assay [12] (at 0.0781 µM, OCI-C5x cells, with rucaparib 10 µM, 100% = cells with rucaparib alone); 115% (inactive) in assay [12] (at 0.0781 µM, OCI-C5x cells, without rucaparib). The viability was 93.1% (active) in [12] (at 0.0781 µM, OCI-P5x cells, with rucaparib 20 µM, 100% = cells with rucaparib alone); 101% (inactive) in assay [12] (at 0.0781 µM, OCI-P5x cells, without rucaparib); 130% (inactive) in assay [12] (at 0.313 µM, OCI-C5x cells, with rucaparib 10 µM, 100% = cells with rucaparib alone); 129% (inactive) in assay [12] (at 0.313 µM, OCI-C5x cells, without rucaparib); 87.8% (active) in assay [12] (at 0.313 µM, OCI-P5x cells, with rucaparib 20 µM, 100% = cells with rucaparib alone); 94.8% (active) in assay [12] (at 0.313 µM, OCI-P5x cells, without rucaparib). The viability in assay [12] (at 1.25 µM, OCI-C5x cells, with rucaparib 10 µM, 100% = cells with rucaparib alone) is 147% (inactive); in assay [12] (at 1.25 µM, OCI-C5x cells, without rucaparib), 133% (inactive); in assay [12] (at 1.25 µM, OCI-P5x cells, with rucaparib 20 µM, 100% = cells with rucaparib alone), 84.5% (active); in assay [12] (at 1.25 µM, OCI-P5x cells, without rucaparib) it was 91.5% (active); in [12] (at 5 µM, OCI-C5x cells, with rucaparib 10 µM, 100% = cells with rucaparib alone) it was 146% (inactive); in assay [12] (at 5 µM, OCI-C5x cells, without rucaparib) it was 133% (inactive). For the same compound, the viability in assay [12] (at 5 µM, OCI-P5x cells, with rucaparib 20 µM, 100% = cells with rucaparib alone) was 74.7% (active); in assay [12] (at 5 µM, OCI-P5x cells, without rucaparib), 85.4% (active).
